In the supplement of paper PMC10849652 one finds log2 fold change data, which are given here for 39 targets.

The full data set covers some 7,900 targets. This sample favours those with a hit. About 0.6% of all pairs of compound and target were hits. A number with no mark means an inactive call.

Chain of UniProt Q13409 (Q13409 whole entry, looked up): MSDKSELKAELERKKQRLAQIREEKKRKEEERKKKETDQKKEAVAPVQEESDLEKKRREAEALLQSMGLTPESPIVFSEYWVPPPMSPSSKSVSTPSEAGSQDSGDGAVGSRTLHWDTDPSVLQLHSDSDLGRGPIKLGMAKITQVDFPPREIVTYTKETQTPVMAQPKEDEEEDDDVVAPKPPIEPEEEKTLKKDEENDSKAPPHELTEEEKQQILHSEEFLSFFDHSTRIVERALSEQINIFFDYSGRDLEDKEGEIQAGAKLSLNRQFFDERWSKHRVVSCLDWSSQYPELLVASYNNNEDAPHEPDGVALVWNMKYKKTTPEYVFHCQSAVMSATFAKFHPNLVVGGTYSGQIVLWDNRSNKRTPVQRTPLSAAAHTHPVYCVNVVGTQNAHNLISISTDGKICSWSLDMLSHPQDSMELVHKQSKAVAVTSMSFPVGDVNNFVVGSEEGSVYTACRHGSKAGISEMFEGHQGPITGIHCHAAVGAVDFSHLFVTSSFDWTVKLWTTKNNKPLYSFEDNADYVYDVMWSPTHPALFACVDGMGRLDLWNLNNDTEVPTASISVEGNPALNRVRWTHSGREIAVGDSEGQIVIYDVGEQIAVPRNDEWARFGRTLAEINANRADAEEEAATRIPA
Chain of UniProt Q5W0V3 (Q5W0V3 whole entry, looked up): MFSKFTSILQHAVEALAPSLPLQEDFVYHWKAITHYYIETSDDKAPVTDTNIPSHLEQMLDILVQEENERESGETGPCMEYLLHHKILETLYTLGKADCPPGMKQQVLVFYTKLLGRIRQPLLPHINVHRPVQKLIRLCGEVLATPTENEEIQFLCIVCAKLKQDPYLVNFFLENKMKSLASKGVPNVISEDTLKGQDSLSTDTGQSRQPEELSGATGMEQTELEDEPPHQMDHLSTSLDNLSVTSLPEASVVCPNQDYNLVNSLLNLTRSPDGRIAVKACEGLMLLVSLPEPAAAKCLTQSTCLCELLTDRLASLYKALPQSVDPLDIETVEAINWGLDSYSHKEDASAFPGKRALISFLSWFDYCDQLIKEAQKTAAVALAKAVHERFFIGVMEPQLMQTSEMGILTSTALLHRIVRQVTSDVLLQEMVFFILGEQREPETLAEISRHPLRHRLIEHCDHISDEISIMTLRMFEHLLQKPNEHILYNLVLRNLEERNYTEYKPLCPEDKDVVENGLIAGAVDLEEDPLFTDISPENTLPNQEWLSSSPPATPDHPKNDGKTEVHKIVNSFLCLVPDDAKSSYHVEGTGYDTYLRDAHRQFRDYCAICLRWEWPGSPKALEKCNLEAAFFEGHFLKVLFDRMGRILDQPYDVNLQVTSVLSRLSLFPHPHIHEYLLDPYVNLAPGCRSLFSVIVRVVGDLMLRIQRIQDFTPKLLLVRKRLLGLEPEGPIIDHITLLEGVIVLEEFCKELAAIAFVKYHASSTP
Chain of UniProt P24534 (P24534 whole entry, looked up): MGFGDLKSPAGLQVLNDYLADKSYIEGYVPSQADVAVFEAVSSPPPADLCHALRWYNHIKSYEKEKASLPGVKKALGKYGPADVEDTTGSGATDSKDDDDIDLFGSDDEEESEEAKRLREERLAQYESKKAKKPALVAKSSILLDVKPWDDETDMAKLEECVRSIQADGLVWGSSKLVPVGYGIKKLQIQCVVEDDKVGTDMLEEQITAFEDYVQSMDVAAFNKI
Chain of UniProt Q9NVR5 (Q9NVR5 whole entry, looked up): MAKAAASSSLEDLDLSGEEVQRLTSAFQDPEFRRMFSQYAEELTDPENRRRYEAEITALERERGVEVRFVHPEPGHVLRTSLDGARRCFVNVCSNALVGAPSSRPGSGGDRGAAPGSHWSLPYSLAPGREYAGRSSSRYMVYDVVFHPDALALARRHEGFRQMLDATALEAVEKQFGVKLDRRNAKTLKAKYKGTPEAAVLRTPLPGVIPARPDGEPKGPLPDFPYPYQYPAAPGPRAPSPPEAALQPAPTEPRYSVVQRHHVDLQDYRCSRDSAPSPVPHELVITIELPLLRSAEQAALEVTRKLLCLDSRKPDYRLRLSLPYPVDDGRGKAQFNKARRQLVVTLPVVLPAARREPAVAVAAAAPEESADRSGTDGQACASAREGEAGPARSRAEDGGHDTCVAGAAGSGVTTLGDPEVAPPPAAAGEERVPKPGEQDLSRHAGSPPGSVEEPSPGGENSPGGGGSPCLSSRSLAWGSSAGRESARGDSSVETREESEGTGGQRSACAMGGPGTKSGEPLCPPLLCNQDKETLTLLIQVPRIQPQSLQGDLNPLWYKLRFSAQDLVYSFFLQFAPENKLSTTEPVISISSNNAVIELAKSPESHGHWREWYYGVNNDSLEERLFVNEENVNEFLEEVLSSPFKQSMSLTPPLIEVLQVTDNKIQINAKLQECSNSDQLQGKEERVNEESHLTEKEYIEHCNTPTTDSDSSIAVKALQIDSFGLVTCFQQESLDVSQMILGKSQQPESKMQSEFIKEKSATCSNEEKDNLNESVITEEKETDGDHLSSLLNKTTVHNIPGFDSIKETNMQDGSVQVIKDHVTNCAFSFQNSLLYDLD
Chain of UniProt Q16643 (Q16643 whole entry, looked up): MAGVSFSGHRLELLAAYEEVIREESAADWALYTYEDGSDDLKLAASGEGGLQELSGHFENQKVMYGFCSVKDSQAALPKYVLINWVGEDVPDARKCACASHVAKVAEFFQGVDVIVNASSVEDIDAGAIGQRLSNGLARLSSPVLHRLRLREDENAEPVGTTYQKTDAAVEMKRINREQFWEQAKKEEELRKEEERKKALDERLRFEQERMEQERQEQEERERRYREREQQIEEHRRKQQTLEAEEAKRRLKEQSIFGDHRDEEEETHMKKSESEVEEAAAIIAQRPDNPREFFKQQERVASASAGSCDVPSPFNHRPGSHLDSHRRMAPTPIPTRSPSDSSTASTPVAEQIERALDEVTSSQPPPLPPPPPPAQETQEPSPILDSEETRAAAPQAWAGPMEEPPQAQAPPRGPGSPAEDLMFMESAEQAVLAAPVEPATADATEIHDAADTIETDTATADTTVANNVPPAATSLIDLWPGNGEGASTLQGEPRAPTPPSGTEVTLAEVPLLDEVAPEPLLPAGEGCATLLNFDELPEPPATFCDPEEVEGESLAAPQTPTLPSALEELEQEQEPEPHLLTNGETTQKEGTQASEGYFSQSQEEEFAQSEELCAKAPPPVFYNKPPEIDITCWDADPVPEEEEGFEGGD
Chain of UniProt Q8IX18 (Q8IX18 whole entry, looked up): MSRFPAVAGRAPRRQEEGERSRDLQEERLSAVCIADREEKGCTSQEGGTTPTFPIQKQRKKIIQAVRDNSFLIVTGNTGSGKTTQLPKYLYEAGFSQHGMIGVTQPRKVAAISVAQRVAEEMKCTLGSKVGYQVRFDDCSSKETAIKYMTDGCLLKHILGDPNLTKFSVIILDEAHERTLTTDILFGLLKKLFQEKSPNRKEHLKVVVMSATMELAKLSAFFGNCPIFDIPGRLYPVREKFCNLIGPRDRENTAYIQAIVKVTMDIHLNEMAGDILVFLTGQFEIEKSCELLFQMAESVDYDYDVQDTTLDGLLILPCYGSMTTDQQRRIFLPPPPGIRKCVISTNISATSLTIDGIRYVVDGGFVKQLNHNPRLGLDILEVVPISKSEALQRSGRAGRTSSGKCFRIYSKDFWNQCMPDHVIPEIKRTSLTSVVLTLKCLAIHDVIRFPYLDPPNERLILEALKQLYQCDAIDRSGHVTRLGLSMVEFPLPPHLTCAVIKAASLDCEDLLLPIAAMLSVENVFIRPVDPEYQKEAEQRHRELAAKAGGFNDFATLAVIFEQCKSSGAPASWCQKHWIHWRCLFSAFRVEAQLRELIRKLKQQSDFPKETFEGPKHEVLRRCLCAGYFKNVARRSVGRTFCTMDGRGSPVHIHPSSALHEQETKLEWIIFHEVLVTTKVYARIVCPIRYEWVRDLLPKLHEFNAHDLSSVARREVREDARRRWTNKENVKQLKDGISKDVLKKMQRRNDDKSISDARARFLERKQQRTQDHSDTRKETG
Chain of UniProt O00148 (O00148 whole entry, looked up): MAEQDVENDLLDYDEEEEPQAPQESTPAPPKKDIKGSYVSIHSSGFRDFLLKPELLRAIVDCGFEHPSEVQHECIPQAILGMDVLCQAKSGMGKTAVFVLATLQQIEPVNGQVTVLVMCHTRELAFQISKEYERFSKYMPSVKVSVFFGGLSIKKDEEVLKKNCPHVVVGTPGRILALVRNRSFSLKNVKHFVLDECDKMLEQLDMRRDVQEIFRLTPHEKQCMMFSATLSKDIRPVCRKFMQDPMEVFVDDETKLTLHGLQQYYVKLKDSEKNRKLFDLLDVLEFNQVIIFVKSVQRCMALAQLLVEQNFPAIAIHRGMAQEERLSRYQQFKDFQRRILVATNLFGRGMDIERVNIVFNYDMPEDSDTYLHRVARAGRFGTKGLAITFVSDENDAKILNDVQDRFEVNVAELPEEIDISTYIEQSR
Chain of UniProt Q9NWS6 (Q9NWS6 whole entry, looked up): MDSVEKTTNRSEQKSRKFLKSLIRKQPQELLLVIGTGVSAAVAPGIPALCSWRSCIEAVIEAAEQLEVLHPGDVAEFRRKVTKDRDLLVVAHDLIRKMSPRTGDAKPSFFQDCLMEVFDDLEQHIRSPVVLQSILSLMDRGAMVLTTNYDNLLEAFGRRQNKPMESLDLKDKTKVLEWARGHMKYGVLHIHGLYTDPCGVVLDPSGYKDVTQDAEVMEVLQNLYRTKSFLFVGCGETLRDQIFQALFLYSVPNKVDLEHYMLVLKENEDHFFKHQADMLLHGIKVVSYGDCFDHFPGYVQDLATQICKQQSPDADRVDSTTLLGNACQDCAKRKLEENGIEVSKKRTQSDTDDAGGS
Chain of UniProt O94905 (O94905 whole entry, looked up): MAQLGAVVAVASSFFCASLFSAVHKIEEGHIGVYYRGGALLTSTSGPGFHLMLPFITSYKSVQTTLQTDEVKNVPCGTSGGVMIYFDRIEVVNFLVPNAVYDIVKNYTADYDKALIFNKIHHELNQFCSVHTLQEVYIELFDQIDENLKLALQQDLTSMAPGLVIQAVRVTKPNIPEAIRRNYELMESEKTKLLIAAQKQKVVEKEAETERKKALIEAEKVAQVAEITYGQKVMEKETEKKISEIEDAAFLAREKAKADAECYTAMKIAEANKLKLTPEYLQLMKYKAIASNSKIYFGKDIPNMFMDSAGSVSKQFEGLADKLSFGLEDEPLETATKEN

Compound in this assay: CS(=O)(=O)c1ccc(-c2cnc(N)c(C(=O)Nc3ccccc3)n2)cc1
The experiment in a line: log2 fold change, soluble protein after heating vs DMSO (PISA); higher = thermal stabilisation; K562 cells, 10 uM, 30 min; active = over 0.2 and 3.5 SD of the protein, either way, in both replicates (recomputed). An outline of the steps:
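K562 cells at 2×10^6 cells/mL were exposed to 10 μM compound for 30 min, then aliquots were heated for 3 min across 48°C-58°C, pooled, and extracted in PBS containing 0.5% NP-40 at 4°C. The supernatant after 21,000xg for 90 min was taken as soluble protein and measured by TMTpro 16plex LC-MS/MS with channel sums equalised. Thermal stability is reported relative to control samples, with values from duplicates. Fold changes are given on a log2 scale.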
Take DDX39A (UniProt O00148): the log2 fold change was 0.062.

For DCAF10 (UniProt Q5QP82), the log2 fold change is 0.036.

For the target EDC4 (UniProt Q6P2E9), the log2 fold change is -0.064.

Consider EHD2 (UniProt Q9NZN4), for which the log2 fold change is 0.

On to DNAH10 (UniProt Q8IVF4), for which the log2 fold change is 0.124.

ETNK1 (UniProt Q9HBU6): the log2 fold change was -0.006.

DDX4 (UniProt Q9NQI0): the log2 fold change is 0.

As to E2F4 (UniProt Q16254), the log2 fold change was 0.04.

For EFL1 (UniProt Q7Z2Z2), the log2 fold change was 0.02.

In the case of EXTL2 (UniProt Q9UBQ6), the log2 fold change is 0.132.

Take ECPAS (UniProt Q5VYK3): the log2 fold change was 0.

As for EEF1AKNMT (UniProt Q8N6R0), the log2 fold change was -0.011.

In the case of DNAJC1 (UniProt Q96KC8), the log2 fold change is -0.021.

For DHX40 (UniProt Q8IX18), the log2 fold change was 0.018.

Turning to ERLIN2 (UniProt O94905), the log2 fold change is -0.017.

For the target EED, A0A5F9ZI63, the log2 fold change was -0.074.

Consider FAM118A (UniProt Q9NWS6), for which the log2 fold change was -0.028.

For CTNNB1 (UniProt P35222), the log2 fold change is 0.666 (active).

Take EXOC8 (UniProt Q8IYI6): the log2 fold change is -0.062.

For the target DDX5 (UniProt P17844), the log2 fold change was 0.035.

As to CTSB (UniProt P07858), the log2 fold change is 0.048.

As to FAM160B1 (UniProt Q5W0V3), the log2 fold change is 0.015.

On to DNAAF2 (UniProt Q9NVR5), for which the log2 fold change was 0.018.

On to DYNC1I2 isoform 5 (UniProt Q13409), for which the log2 fold change is 0.026.

As for CTSL (UniProt P07711), the log2 fold change was 0.025.

CWC27 (UniProt Q6UX04): the log2 fold change was 0.03.

For EEF1B2 (UniProt P24534), the log2 fold change is 0.003.

Turning to DHPS (UniProt M0R1T2), the log2 fold change was -0.152.

Turning to DCUN1D1 (UniProt Q96GG9), the log2 fold change was -0.027.

Take CUEDC2 (UniProt Q9H467): the log2 fold change was 0.028.

For CUX1 isoform 3 (UniProt P39880), the log2 fold change was 0.02.

For the target DPYSL2 (UniProt Q16555), the log2 fold change is 0.034.

Take EXOC2 (UniProt Q96KP1): the log2 fold change was 0.006.

As for DIP2A (UniProt Q14689), the log2 fold change is -0.094.

On to DHCR24 (UniProt Q15392), for which the log2 fold change is 0.229.

On to DBN1 isoform 3 (UniProt Q16643), for which the log2 fold change was -0.063.

With DPP8 (UniProt Q6V1X1), the log2 fold change is 0.04.

Consider DDB1 (UniProt Q16531), for which the log2 fold change is 0.005.

For FAM50A (UniProt Q14320), the log2 fold change was 0.009.
